# Data as given in PubChem BioAssay (EPA / NIEHS).
# Records with an inconclusive call do not appear. Active and inactive are the calls of the source. Rule for the calls: active = hit-call score of the fitted dose curve at least 0.9, where 1 is the maximum; inconclusive = response in the unintended direction; inactive = score below 0.9.
# Molecular target: human Muscarinic, M4 Receptor, CHRM4 (gene 1132) (UniProt P08173)
# Experiment: NVS_GPCR_hM4: NovaScreen (NVS) G Protein-Coupled Receptor Assay for human Muscarinic, M4 Receptor (AID 2283274)
# Procedure: NVS_GPCR_hM4 is a biochemical, single-readout assay that uses extracted gene-proteins from CHO in a cell-free assay. Measurements were taken 1 hour after chemical dosing in a 96-well plate.NVS_GPCR_hM4 is one of one assay component(s) measured or calculated from the NVS_GPCR_hM4 assay. It is designed to make measurements of radioligand binding, a form of binding reporter, as detected with scintillation counting signals by Filter-based radiodetection technology.Data from the assay component NVS_GPCR_hM4 was analyzed into 1 assay endpoint. This assay endpoint, NVS_GPCR_hM4, was analyzed in the positive analysis fitting direction relative to DMSO as the negative control and baseline of activity. Using a type of binding reporter, loss-of-signal activity can be used to understand changes in the binding as they relate to the gene CHRM4. Furthermore, this assay endpoint can be referred to as a primary readout, because the performed assay has only produced 1 assay endpoint. To generalize the intended target to other relatable targets, this assay endpoint is annotated to the gpcr intended target family, where the subfamily is rhodopsin-like receptor.
# Binding assays used specific radioligands (tritiated, iodinated) with non-radioactive competitive displacement ligands in agonist or antagonist protocols (as indicated) and various reference compounds and inhibitors to titrate specific binding to receptors and transporters. Most enzyme assays (CYPs, kinases, phosphatases, proteases, HDACs) used recombinant protein and specific substrates (fluorescence mostly, some colorimetric and radioactive) and inhibitors, followed by a biochemical separation of substrate and product. All assays for the biochemical HTS were initially run in duplicate at a single concentration (10 uM for CYP450 assays and 25 uM for all others). […] Each assay was run with positive and negative controls, and concurrent controls on every plate. The follow-up (secondary) screen tested active chemical-pairs in concentration series, as well as a few additional assays not tested in the primary screen, some selected negative inactives, and several cases re-run in the concentration series for confirmatory purposes.
# human Muscarinic, M4 Receptor, CHRM4 (gene 1132), sequence (P08173 whole entry, looked up): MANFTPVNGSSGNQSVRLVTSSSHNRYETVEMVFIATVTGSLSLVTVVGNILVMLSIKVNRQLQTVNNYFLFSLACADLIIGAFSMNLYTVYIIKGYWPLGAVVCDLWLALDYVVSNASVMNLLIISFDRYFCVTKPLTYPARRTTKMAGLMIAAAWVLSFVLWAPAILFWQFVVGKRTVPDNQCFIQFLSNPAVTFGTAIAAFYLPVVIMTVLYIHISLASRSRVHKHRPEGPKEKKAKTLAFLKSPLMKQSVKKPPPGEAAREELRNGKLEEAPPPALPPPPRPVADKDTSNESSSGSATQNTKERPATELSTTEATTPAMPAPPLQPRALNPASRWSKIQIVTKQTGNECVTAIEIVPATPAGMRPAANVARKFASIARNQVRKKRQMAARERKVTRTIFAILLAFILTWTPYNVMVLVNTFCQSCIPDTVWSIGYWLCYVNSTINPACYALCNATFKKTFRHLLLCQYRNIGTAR
Compound,AC50,outcome
O=C1c2ccccc2C(=O)N1CCc1noc(-c2ccc(CN3CCCCCC3)s2)n1,7.92 µM (active),
COc1cc(C(=O)NC2CCN(C)CC2)ccc1Nc1ncc2c(n1)N(C1CCCC1)CC(F)(F)C(=O)N2C,16.7 µM (active),
CCCCCCCCN(C)CCCCCCCC,,inactive
CN(C)c1ccc(C(=C2C=CC(=[N+](C)C)C=C2)c2ccc(N(C)C)cc2)cc1,0.863 µM (active),
COc1ccc2cc(S(=O)(=O)N[C@H](CC(=O)N[C@H](Cc3ccc(CN4[C@H](C)CCC[C@@H]4C)cc3)C(=O)N(C)C(C)C)c3ccc4c(c3)OCO4)ccc2c1,2.44 µM (active),
Clc1cc(Cl)c2c(c1)N=C1CCCCCN1C2,1.71 µM (active),
CCOC(=O)O[C@H](C)OC(=O)c1ccc2c(c1)cc(C(=O)NC1CCN(C(C)C)CC1)n2Cc1cc(-c2ccc(Cl)s2)on1,2.17 µM (active),
CCCCCCCCOC(=O)c1cc(O)c(O)c(O)c1,8.67 µM (active),
NCc1cccc(C2CCN(C(=O)c3ccc(C#Cc4ccccc4F)o3)CC2)c1,0.882 µM (active),
CCN(CC)C(=O)c1cc(S(=O)(=O)Cc2ccccc2)c(N2CCC(c3ccccc3)CC2)cc1N(CC)CCN(C)C,9.84 µM (active),
CN(C)C(=O)C1(N2CCCCC2)CCN(CC[C@@]2(c3ccc(Cl)c(Cl)c3)CN(C(=O)c3ccccc3)CCO2)CC1,6.99 µM (active),
CCCCCCCCCCCC[N+](C)(C)C,2.77 µM (active),
Cc1occc1C(=O)Nc1ccc(C(=O)N2CCC(F)(F)/C(=C\C(=O)N3CCC(N4CCCCC4)CC3)c3ccccc32)cc1,7.11 µM (active),
c1ccc(C[n+]2cccc3ccccc32)cc1,16.8 µM (active),
